# Target: AgAbp1
# Test: SPOT peptide array binding signal intensity (averaged, normalized) (arbitrary units (background-subtracted, floor 0; scale differs between SH3 domains)); higher = stronger binding of the SH3 domain to the peptide
# Method in brief: (§1)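 E. coli BL21(DE3) was used to express GST-fused SH3 domains from four yeast species, which were then purified on glutathione Sepharose. These were incubated at 10 μg/ml in TBS-based blocking buffer overnight at 4°C on cellulose membranes carrying synthetic 15-mer peptides, in which cysteines were replaced by serines. Binding signal is the replicate average of normalized, background-subtracted spot intensity, in arbitrary units that differ between domains.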
row,Binder,SPOT peptide array binding signal intensity
1,KWVRRPKLMTPLTFS,205

# Target: AgBbc1
# Test: as above
# Method in brief: as §1
row,Binder,SPOT peptide array binding signal intensity
1,KWVRRPKLMTPLTFS,73.5

# Target: AgBem1-D1
# Test: as above
# Method in brief: as §1
row,Binder,SPOT peptide array binding signal intensity
1,KWVRRPKLMTPLTFS,169

# Target: AgBzz1-D1
# Test: as above
# Method in brief: as §1
row,Binder,SPOT peptide array binding signal intensity
1,KWVRRPKLMTPLTFS,25

# Target: AgBzz1-D2
# Test: as above
# Method in brief: as §1
row,Binder,SPOT peptide array binding signal intensity
1,KWVRRPKLMTPLTFS,8

# Target: AgCyk3
# Test: as above
# Method in brief: as §1
row,Binder,SPOT peptide array binding signal intensity
1,KWVRRPKLMTPLTFS,3

# Target: AgFus1
# Test: as above
# Method in brief: as §1
row,Binder,SPOT peptide array binding signal intensity
1,KWVRRPKLMTPLTFS,754

# Target: AgHof1
# Test: as above
# Method in brief: as §1
row,Binder,SPOT peptide array binding signal intensity
1,KWVRRPKLMTPLTFS,110

# Target: AgHse1
# Test: as above
# Method in brief: as §1
row,Binder,SPOT peptide array binding signal intensity
1,KWVRRPKLMTPLTFS,818

# Target: AgLsb1
# Test: as above
# Method in brief: as §1
row,Binder,SPOT peptide array binding signal intensity
1,KWVRRPKLMTPLTFS,495

# Target: AgLsb4
# Test: as above
# Method in brief: as §1
row,Binder,SPOT peptide array binding signal intensity
1,KWVRRPKLMTPLTFS,71

# Target: AgMyo5
# Test: as above
# Method in brief: as §1
row,Binder,SPOT peptide array binding signal intensity
1,KWVRRPKLMTPLTFS,≤ 0

# Target: AgNbp2
# Test: as above
# Method in brief: as §1
row,Binder,SPOT peptide array binding signal intensity
1,KWVRRPKLMTPLTFS,371

# Target: AgRvs167
# Test: as above
# Method in brief: as §1
row,Binder,SPOT peptide array binding signal intensity
1,KWVRRPKLMTPLTFS,8

# Target: AgSho1
# Test: as above
# Method in brief: as §1
row,Binder,SPOT peptide array binding signal intensity
1,KWVRRPKLMTPLTFS,185

# Target: AgSla1-D1-D2
# Test: as above
# Method in brief: as §1
row,Binder,SPOT peptide array binding signal intensity
1,KWVRRPKLMTPLTFS,275

# Target: AgSla1-D3
# Test: as above
# Method in brief: as §1
row,Binder,SPOT peptide array binding signal intensity
1,KWVRRPKLMTPLTFS,11.2

# Target: CaAbp1-D1
# Test: as above
# Method in brief: as §1
row,Binder,SPOT peptide array binding signal intensity
1,KWVRRPKLMTPLTFS,498

# Target: CaAbp1-D2
# Test: as above
# Method in brief: as §1
row,Binder,SPOT peptide array binding signal intensity
1,KWVRRPKLMTPLTFS,297

# Target: CaBbc1
# Test: as above
# Method in brief: as §1
row,Binder,SPOT peptide array binding signal intensity
1,KWVRRPKLMTPLTFS,192

# Target: CaBem1-D1
# Test: as above
# Method in brief: as §1
row,Binder,SPOT peptide array binding signal intensity
1,KWVRRPKLMTPLTFS,329

# Target: CaBzz1-D1
# Test: as above
# Method in brief: as §1
row,Binder,SPOT peptide array binding signal intensity
1,KWVRRPKLMTPLTFS,164

# Target: CaBzz1-D2
# Test: as above
# Method in brief: as §1
row,Binder,SPOT peptide array binding signal intensity
1,KWVRRPKLMTPLTFS,121

# Target: CaCyk3
# Test: as above
# Method in brief: as §1
row,Binder,SPOT peptide array binding signal intensity
1,KWVRRPKLMTPLTFS,45

# Target: CaFus1
# Test: as above
# Method in brief: as §1
row,Binder,SPOT peptide array binding signal intensity
1,KWVRRPKLMTPLTFS,1360

# Target: CaHof1
# Test: as above
# Method in brief: as §1
row,Binder,SPOT peptide array binding signal intensity
1,KWVRRPKLMTPLTFS,1.5

# Target: CaHse1
# Test: as above
# Method in brief: as §1
row,Binder,SPOT peptide array binding signal intensity
1,KWVRRPKLMTPLTFS,180

# Target: CaLsb1
# Test: as above
# Method in brief: as §1
row,Binder,SPOT peptide array binding signal intensity
1,KWVRRPKLMTPLTFS,7

# Target: CaLsb4
# Test: as above
# Method in brief: as §1
row,Binder,SPOT peptide array binding signal intensity
1,KWVRRPKLMTPLTFS,346

# Target: CaMyo5
# Test: as above
# Method in brief: as §1
row,Binder,SPOT peptide array binding signal intensity
1,KWVRRPKLMTPLTFS,11.5

# Target: CaNbp2
# Test: as above
# Method in brief: as §1
row,Binder,SPOT peptide array binding signal intensity
1,KWVRRPKLMTPLTFS,757

# Target: CaRvs167
# Test: as above
# Method in brief: as §1
row,Binder,SPOT peptide array binding signal intensity
1,KWVRRPKLMTPLTFS,162

# Target: CaRvs167-3
# Test: as above
# Method in brief: as §1
row,Binder,SPOT peptide array binding signal intensity
1,KWVRRPKLMTPLTFS,27.8

# Target: CaSho1
# Test: as above
# Method in brief: as §1
row,Binder,SPOT peptide array binding signal intensity
1,KWVRRPKLMTPLTFS,522

# Target: CaSla1-D1-D2
# Test: as above
# Method in brief: as §1
row,Binder,SPOT peptide array binding signal intensity
1,KWVRRPKLMTPLTFS,623

# Target: CaSla1-D3
# Test: as above
# Method in brief: as §1
row,Binder,SPOT peptide array binding signal intensity
1,KWVRRPKLMTPLTFS,264

# Target: ScAbp1
# Test: as above
# Method in brief: as §1
row,Binder,SPOT peptide array binding signal intensity
1,KWVRRPKLMTPLTFS,103

# Target: ScBbc1
# Test: as above
# Method in brief: as §1
row,Binder,SPOT peptide array binding signal intensity
1,KWVRRPKLMTPLTFS,23

# Target: ScBem1-D1
# Test: as above
# Method in brief: as §1
row,Binder,SPOT peptide array binding signal intensity
1,KWVRRPKLMTPLTFS,91.5

# Target: ScBzz1-D1
# Test: as above
# Method in brief: as §1
row,Binder,SPOT peptide array binding signal intensity
1,KWVRRPKLMTPLTFS,50.5

# Target: ScBzz1-D2
# Test: as above
# Method in brief: as §1
row,Binder,SPOT peptide array binding signal intensity
1,KWVRRPKLMTPLTFS,59

# Target: ScCyk3
# Test: as above
# Method in brief: as §1
row,Binder,SPOT peptide array binding signal intensity
1,KWVRRPKLMTPLTFS,64.5

# Target: ScFus1
# Test: as above
# Method in brief: as §1
row,Binder,SPOT peptide array binding signal intensity
1,KWVRRPKLMTPLTFS,1090

# Target: ScHof1
# Test: as above
# Method in brief: as §1
row,Binder,SPOT peptide array binding signal intensity
1,KWVRRPKLMTPLTFS,3.75

# Target: ScHse1
# Test: as above
# Method in brief: as §1
row,Binder,SPOT peptide array binding signal intensity
1,KWVRRPKLMTPLTFS,1650

# Target: ScLsb1
# Test: as above
# Method in brief: as §1
row,Binder,SPOT peptide array binding signal intensity
1,KWVRRPKLMTPLTFS,132

# Target: ScLsb2
# Test: as above
# Method in brief: as §1
row,Binder,SPOT peptide array binding signal intensity
1,KWVRRPKLMTPLTFS,15.5

# Target: ScLsb3
# Test: as above
# Method in brief: as §1
row,Binder,SPOT peptide array binding signal intensity
1,KWVRRPKLMTPLTFS,166

# Target: ScLsb4
# Test: as above
# Method in brief: as §1
row,Binder,SPOT peptide array binding signal intensity
1,KWVRRPKLMTPLTFS,32.5

# Target: ScMyo3
# Test: as above
# Method in brief: as §1
row,Binder,SPOT peptide array binding signal intensity
1,KWVRRPKLMTPLTFS,3.5

# Target: ScMyo5
# Test: as above
# Method in brief: as §1
row,Binder,SPOT peptide array binding signal intensity
1,KWVRRPKLMTPLTFS,5.25

# Target: ScNbp2
# Test: as above
# Method in brief: as §1
row,Binder,SPOT peptide array binding signal intensity
1,KWVRRPKLMTPLTFS,818

# Target: ScPex13
# Test: as above
# Method in brief: as §1
row,Binder,SPOT peptide array binding signal intensity
1,KWVRRPKLMTPLTFS,56.8

# Target: ScRvs167
# Test: as above
# Method in brief: as §1
row,Binder,SPOT peptide array binding signal intensity
1,KWVRRPKLMTPLTFS,121

# Target: ScSho1
# Test: as above
# Method in brief: as §1
row,Binder,SPOT peptide array binding signal intensity
1,KWVRRPKLMTPLTFS,1880

# Target: ScSla1-D1-D2
# Test: as above
# Method in brief: as §1
row,Binder,SPOT peptide array binding signal intensity
1,KWVRRPKLMTPLTFS,735

# Target: ScSla1-D3
# Test: as above
# Method in brief: as §1
row,Binder,SPOT peptide array binding signal intensity
1,KWVRRPKLMTPLTFS,161

# Target: SpAbp1-D1
# Test: as above
# Method in brief: as §1
row,Binder,SPOT peptide array binding signal intensity
1,KWVRRPKLMTPLTFS,289

# Target: SpBbc1
# Test: as above
# Method in brief: as §1
row,Binder,SPOT peptide array binding signal intensity
1,KWVRRPKLMTPLTFS,7

# Target: SpBzz1-D1
# Test: as above
# Method in brief: as §1
row,Binder,SPOT peptide array binding signal intensity
1,KWVRRPKLMTPLTFS,176

# Target: SpBzz1-D2
# Test: as above
# Method in brief: as §1
row,Binder,SPOT peptide array binding signal intensity
1,KWVRRPKLMTPLTFS,0.5

# Target: SpCyk3
# Test: as above
# Method in brief: as §1
row,Binder,SPOT peptide array binding signal intensity
1,KWVRRPKLMTPLTFS,7

# Target: SpHof1
# Test: as above
# Method in brief: as §1
row,Binder,SPOT peptide array binding signal intensity
1,KWVRRPKLMTPLTFS,158

# Target: SpHof1-2
# Test: as above
# Method in brief: as §1
row,Binder,SPOT peptide array binding signal intensity
1,KWVRRPKLMTPLTFS,17

# Target: SpHof1-3
# Test: as above
# Method in brief: as §1
row,Binder,SPOT peptide array binding signal intensity
1,KWVRRPKLMTPLTFS,450

# Target: SpHse1
# Test: as above
# Method in brief: as §1
row,Binder,SPOT peptide array binding signal intensity
1,KWVRRPKLMTPLTFS,666

# Target: SpLsb1
# Test: as above
# Method in brief: as §1
row,Binder,SPOT peptide array binding signal intensity
1,KWVRRPKLMTPLTFS,466

# Target: SpLsb4
# Test: as above
# Method in brief: as §1
row,Binder,SPOT peptide array binding signal intensity
1,KWVRRPKLMTPLTFS,500

# Target: SpMyo1
# Test: as above
# Method in brief: as §1
row,Binder,SPOT peptide array binding signal intensity
1,KWVRRPKLMTPLTFS,8.75

# Target: SpNbp2
# Test: as above
# Method in brief: as §1
row,Binder,SPOT peptide array binding signal intensity
1,KWVRRPKLMTPLTFS,558

# Target: SpPex13
# Test: as above
# Method in brief: as §1
row,Binder,SPOT peptide array binding signal intensity
1,KWVRRPKLMTPLTFS,217

# Target: SpRvs167
# Test: as above
# Method in brief: as §1
row,Binder,SPOT peptide array binding signal intensity
1,KWVRRPKLMTPLTFS,34.2

# Target: SpSla1-D1-D2
# Test: as above
# Method in brief: as §1
row,Binder,SPOT peptide array binding signal intensity
1,KWVRRPKLMTPLTFS,1.5

# Target: SpSla1-D3
# Test: as above
# Method in brief: as §1
row,Binder,SPOT peptide array binding signal intensity
1,KWVRRPKLMTPLTFS,62

# From the supplement of paper PMC4466140
